This note sets out measurements from PubChem BioAssay (NCI).

The panel holds about 83,000 compounds, 20% with a hit somewhere; the sample as a whole holds those more often.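 Growth was measured after 48 h exposure to one concentration of compound in 96-well plates. Values under 10 count as active.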 Values without a mark were called inactive. Calls of active or inactive are those of the source.

Test systems include NCI-H23 lung; NCI-H226 lung; NCI-H322M lung; HOP-62 NSCLC; NCI-H460 lung; HOP-92 NSCLC; NCI-H522 lung; A549/ATCC NSCLC; 786-0 renal; COLO 205 colon; DU-145 prostate; K-562 leukemia; MALME-3M melanoma; MDA-MB-231 breast; RXF 393 renal; SF-268 CNS; SF-295 CNS; SF-539 CNS; UACC-257 melanoma; M14 melanoma.
Assay in all cases: NCI-60 one-dose screen, 48 h (100 = growth as untreated, 0 = no growth, -100 = all killed)
What all share (conditions): 10 µM unless noted

Consider `CCCOc1ccc(-c2nc(-c3ccc(N)cc3)cs2)cc1`, for which the growth was 96.8% in the experiment with NCI-H23 lung; 111% in the experiment with NCI-H226 lung; 103% in the experiment with NCI-H322M lung; 107% with HOP-62 NSCLC; 98% in the experiment with NCI-H460 lung; 94.4% with HOP-92 NSCLC. Also, the growth is 89.3% in the experiment on NCI-H522 lung; 93.5% with A549/ATCC NSCLC; 87.1% in the experiment on 786-0 renal; 143% in the experiment with COLO 205 colon; 133% in the experiment on DU-145 prostate; 85.3% with K-562 leukemia. Moreover, the growth in the experiment with MALME-3M melanoma is 116%; in the experiment on MDA-MB-231 breast, 99%; with RXF 393 renal, 99.5%; in the experiment with SF-268 CNS, 133%; in the experiment on SF-295 CNS it was 89.3%; with SF-539 CNS it was 103%. Moreover, the growth with UACC-257 melanoma and with M14 melanoma was 111% in each case.
Consider `CC(=O)n1cc(C=O)c2ccccc21`, for which the growth was 94.4% in the experiment on NCI-H23 lung; 91.1% in the experiment with NCI-H226 lung; 105% in the experiment with NCI-H322M lung; 103% in the experiment on HOP-62 NSCLC; 112% with NCI-H460 lung; 94.8% in the experiment with HOP-92 NSCLC. Also, the growth was 91.3% in the experiment with NCI-H522 lung; 89.4% in the experiment on A549/ATCC NSCLC; 101% in the experiment with 786-0 renal; 104% in the experiment on COLO 205 colon; 104% in the experiment on DU-145 prostate; 87.3% in the experiment on K-562 leukemia. The growth was 102% in the experiment on MALME-3M melanoma; 113% in the experiment with MDA-MB-231 breast; 113% in the experiment with RXF 393 renal; 102% in the experiment on SF-268 CNS; 101% with SF-295 CNS; 104% in the experiment with SF-539 CNS. The growth in the experiment with UACC-257 melanoma was 94.7%; in the experiment on M14 melanoma it was 102%.
`CCOC(=O)/C(C#N)=C(\C)CCc1ccccc1`: the growth was 91.8% in the experiment with NCI-H23 lung; 102% in the experiment with NCI-H226 lung; 102% in the experiment on NCI-H322M lung; 84.8% in the experiment with HOP-62 NSCLC; 105% in the experiment on NCI-H460 lung; 81.5% in the experiment on HOP-92 NSCLC. Further, the growth in the experiment on NCI-H522 lung was 86.1%; in the experiment with A549/ATCC NSCLC it was 90.3%; in the experiment with 786-0 renal it was 90.1%; with COLO 205 colon it was 132%; in the experiment on DU-145 prostate, 132%; with K-562 leukemia it was 142%. Also, the growth was 96.5% in the experiment on MALME-3M melanoma; 109% with MDA-MB-231 breast; 97.3% in the experiment on RXF 393 renal; 120% with SF-268 CNS; 114% with SF-295 CNS; 91.8% with SF-539 CNS. The growth was 89.4% in the experiment on UACC-257 melanoma and 92.2% in the experiment on M14 melanoma.
On to `COc1ccc(-c2cc(-c3ccccc3)nc(SCCCCCC(=O)NO)n2)cc1`, for which the growth in the experiment on NCI-H23 lung was 61.7%; in the experiment with NCI-H226 lung, 80.3%; in the experiment with NCI-H322M lung it was 74.3%; in the experiment with HOP-62 NSCLC it was 51.5%; in the experiment on NCI-H460 lung, 51.9%; in the experiment on HOP-92 NSCLC it was 40.5%. Moreover, the growth in the experiment on NCI-H522 lung was 10.1%; with A549/ATCC NSCLC, 59.3%; with 786-0 renal, 88%; with COLO 205 colon, 38.1%; in the experiment with DU-145 prostate it was 61.2%; with K-562 leukemia it was 26.4%. Besides, the growth with MALME-3M melanoma is 21.5%; in the experiment on MDA-MB-231 breast it was 59.2%; with RXF 393 renal, 39.2%; with SF-268 CNS, 98.9%; with SF-295 CNS, 60.4%; in the experiment with SF-539 CNS, 68.1%. Besides, the growth was 36.5% in the experiment with UACC-257 melanoma and 52% with M14 melanoma.
With `O=C1COCCN1c1ccc(NCc2cn(Cc3ccc(F)cc3)c3ccccc23)cc1`, the growth with NCI-H23 lung is 58.9%; in the experiment on NCI-H226 lung, -56.5% (active); in the experiment with NCI-H322M lung it was 87.3%; with HOP-62 NSCLC, 62.5%; with NCI-H460 lung, 15.4%; in the experiment with HOP-92 NSCLC it was 68.2%. For the same molecule, the growth in the experiment with NCI-H522 lung was 58.1%; in the experiment with A549/ATCC NSCLC it was 48.4%; in the experiment on 786-0 renal, 67.1%; with COLO 205 colon, 5.22% (active); with DU-145 prostate, 81.6%; with K-562 leukemia, 27.7%. The growth with MALME-3M melanoma was 61.5%; in the experiment with MDA-MB-231 breast, 85.3%; in the experiment with RXF 393 renal, -3.08% (active); in the experiment with SF-268 CNS it was 96.2%; in the experiment on SF-295 CNS, 44.1%; in the experiment on SF-539 CNS, 92.1%. In addition, the growth in the experiment with UACC-257 melanoma is 27.9%; in the experiment with M14 melanoma, 72.7%.
For `Cc1cccc(C[C@H](NC(=O)Nc2ccc(Cl)cc2F)C(=O)N[C@@H]2C(=O)N3C[C@H](OC(=O)CCN(C)C)C[C@H]3C(=O)N3CCCC[C@H]3C(=O)N[C@@H](C)C(=O)N3C[C@H](C)C[C@H]3C(=O)O[C@H]2C)c1`, the growth in the experiment with NCI-H23 lung is 34.4%; in the experiment on NCI-H226 lung, 28%; in the experiment with NCI-H322M lung it was 59.2%; in the experiment on HOP-62 NSCLC it was 35%; with NCI-H460 lung, 13.6%; in the experiment with HOP-92 NSCLC, 19.1%. The growth in the experiment with NCI-H522 lung is 24.6%; in the experiment with A549/ATCC NSCLC it was 25.4%; with 786-0 renal it was 22.5%; in the experiment with COLO 205 colon it was 9.51% (active); in the experiment with DU-145 prostate it was 23.7%; with K-562 leukemia it was 15.8%. Besides, the growth is 27.1% in the experiment with MALME-3M melanoma; 1.21% (active) in the experiment on MDA-MB-231 breast; 18.7% in the experiment on RXF 393 renal; 24.8% in the experiment with SF-268 CNS; 7.95% (active) with SF-295 CNS; 35.6% in the experiment on SF-539 CNS. Further, the growth in the experiment with UACC-257 melanoma was 16.3%; in the experiment with M14 melanoma, 16.5%.
In the case of `CCN1c2ccccc2C(Cl)(c2ccc(N(C)C)cc2)c2ccccc21`, the growth is 33.8% in the experiment on NCI-H23 lung; 88.2% in the experiment with NCI-H226 lung; 116% in the experiment on NCI-H322M lung; 73.6% with HOP-62 NSCLC; 66% in the experiment with NCI-H460 lung; 59.6% with HOP-92 NSCLC. The growth was 64.2% in the experiment with NCI-H522 lung; 82.9% with A549/ATCC NSCLC; 75.8% in the experiment on 786-0 renal; 75.5% in the experiment on COLO 205 colon; 74.1% with DU-145 prostate; 60.8% in the experiment on K-562 leukemia. Moreover, the growth in the experiment on MALME-3M melanoma is 9.82% (active); with MDA-MB-231 breast, 70.3%; in the experiment with RXF 393 renal, 59.4%; in the experiment on SF-268 CNS it was 54.2%; in the experiment on SF-295 CNS it was 88.4%; with SF-539 CNS it was 93.7%. Moreover, the growth in the experiment with UACC-257 melanoma was 70.3%; in the experiment with M14 melanoma it was 72.9%.
